Source: PubChem (National Center for Advancing Translational Sciences (NCATS))
Compounds with a hit are over-represented: about 2.9% of the library has one in this group of screens.
Integrin act MD = activators of alpha7 integrin expression for muscular dystrophy. alpha7betagal myoblasts, beta-gal FDG fluorescence, 48 h. 0.064% of 350,000 active. Potency, µM (titrated, usually from 38.3 µM), inactives show top-dose activation, hits mostly activators. AID 624291; active = well fitted activation curve with a large enough effect; inconclusive = small, poorly fitted or top-dose-only effect; inactive = no such curve, though single readings can be large or run the other way;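 note: potency is the fitted concentration of half-maximal effect; 100% = response of the positive control SU9516; nearly all actives have a fitted effect of over 60% in size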
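Alpha7betagal+/- myoblasts (passage 13) were plated 16-24 hr, then exposed to compounds (1:260 dilution of DMSO stock) for 48 hours at 37C. After MPER lysis, β-galactosidase reporter activity was read as FDG fluorescence (ex 480/em 540) after 30 minutes.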
DRD3 agonist = D3 dopamine receptor (human) agonism | P35462 | D3R DiscoveRx beta-arrestin cells, luminescence, 90 min | max activation, % | 0.58% of 410,000 active; in the data active = max activation above about 30%; note: 0% is about no effect
Target sequence (P35462 whole entry, looked up): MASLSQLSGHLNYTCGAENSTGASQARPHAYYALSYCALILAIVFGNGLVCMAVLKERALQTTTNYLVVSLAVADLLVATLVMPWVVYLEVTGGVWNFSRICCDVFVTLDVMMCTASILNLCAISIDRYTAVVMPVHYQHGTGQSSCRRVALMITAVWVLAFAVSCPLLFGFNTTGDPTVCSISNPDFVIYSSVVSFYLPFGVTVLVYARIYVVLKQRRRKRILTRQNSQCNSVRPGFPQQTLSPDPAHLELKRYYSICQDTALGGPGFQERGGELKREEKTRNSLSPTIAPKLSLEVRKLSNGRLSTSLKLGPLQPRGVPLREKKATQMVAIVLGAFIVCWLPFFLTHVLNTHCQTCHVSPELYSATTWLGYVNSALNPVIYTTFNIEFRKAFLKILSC
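Cells at 1500/well, incubated overnight, then treated with pinned compounds (dopamine as control) for 90 min at 37 degrees C. DiscoveRx reagent added for 30 - 60 minutes at room temperature; luminescence read.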
D3 antag = blocks the human D3 dopamine receptor | AID 652054 | D3R cells, DiscoveRx beta-arrestin luminescence, antagonist mode; active compounds read low | P35462 | max response, negative = inhibition, % | 2.5% of 360,000 active; in the data active = max response below about -50%; inconclusive = no clear call, values can overlap the other calls; note: % is set by controls: 0 for no effect and ±100 for the full control effect
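Cells plated overnight at 1500 cells/well, then exposed to library compounds with dopamine controls for 90 minutes at 37 degrees C. DiscoveRx reagent added for 30–60 minutes at room temperature; luminescence read, quantitative HTS format.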
* = called active by the depositor; ? = inconclusive; nt = no result shown; ! = not active in a repeat; [ ] = another dose, or the depositor's remark.

SMILES	Integrin act MD	DRD3 agonist	D3 antag
O=C(Nc1nccs1)[C@@H]1CCCN1C(=O)c1cccs1	-17%	0	-2
CCOC(=O)c1c(C)oc2c1c(C=NCC1CCCO1)c(O)c1ccccc12 (stereo unspecified)	-17%	0	?
O=C(c1cc2ccccc2o1)N1CCOCC1	18%	3	2
Cc1cc2oc3c(c(=O)c2cc1C)C(c1cccc(Br)c1)N(Cc1ccco1)C3=O (stereo unspecified)	-21%	2	-16
CC(C)(C)CC(=O)NCC(c1ccc2c(c1)OCO2)N1CCOCC1 (stereo unspecified)	nt	-1	nt
Cc1cc(C)nc(SCCn2c(N3CC(C)OC(C)C3)nc3c2c(=O)n(C)c(=O)n3C)n1 (stereo unspecified)	7%	3	9
CCCn1c(SCC(=O)N2CCN(c3ccccc3)CC2)nc2ccccc2c1=O	-27%	8	16
CCOC(=O)CC(=O)Nc1cc(Cl)ccc1O	18%	-2	24
NS(=O)(=O)c1ccc(CNC(=O)c2ccc(Cl)c(S(=O)(=O)NCc3ccccc3)c2)cc1	-6%	14	13
Cc1ccc(OCCN2C(=O)c3ccccc3C2=O)c(C)c1	-1%	-4	-22
CCCCNC(=O)O[C@@H]1C[C@@H]2CCN3C(=O)CCC[C@H]([C@H]1CC)[C@H]23	-14%	9	12
CCCc1cc(=O)[nH]c(Nc2ccc(O)cc2C)n1	nt	3	nt
O=[N+]([O-])c1ccc(Cl)cc1N/N=C/c1ccncc1	5.6µM*	-1	19
N#CC1=C(SCC(=O)c2ccc(Br)cc2)NC2=C(C(=O)CCC2)C1c1ccco1 (stereo unspecified)	-44%	1	-59*
NC(=O)c1ccc(NCCc2cccs2)cc1	nt	-8	-50*
COC(=O)c1cc(CC(=O)c2ccc(O)cc2O)c(C)o1	-13%	-8	14
O=C1C=C(c2cccc3c2Oc2ccccc2S3)C[C@@H](c2ccc(Cl)cc2)C1	-1%	7	16
C=CCn1c(C(C)NC(=O)c2ccccc2C)n[nH]c1=S (stereo unspecified)	-4%	-17	-3
CCCCCOc1ccc(C2c3c(oc4ccccc4c3=O)C(=O)N2c2nc(C)c(C)s2)cc1OCC (stereo unspecified)	nt	6	nt
Cc1cc(C)c2c(-n3cccc3)c(C(=O)NNS(=O)(=O)c3ccc(Cl)cc3)sc2n1	9%	0	-56*
COc1ccc(CN2CCN(Cc3cccc(Oc4ccccc4)c3)CC2)c(OC)c1OC	14%	-35	-70*
COc1ccc2cc(C(c3nnnn3C(C)(C)C)N3CCSCC3)c(=O)[nH]c2c1 (stereo unspecified)	13%	-7	-57*
O=C1C=C(c2cc(C(F)(F)F)cc(C(F)(F)F)c2)C[C@@H](c2ccc(Cl)cc2)C1	-1%	6	9
CCCNC(=O)c1ccc(N2CCC3(CC2)CC(c2ccccc2)=NO3)c(NC(=O)c2ccccc2)c1	1%	13	61
COc1cccc(CNC(=O)C2CCN(S(=O)(=O)c3ccc4c(c3)CCCN4C(C)=O)CC2)c1	nt	7	nt
SMILES	Integrin act MD	DRD3 agonist	D3 antag
N#Cc1c(NC(=O)c2ccc([N+](=O)[O-])o2)sc2c1CCC2	-52%	-33	-63*
COc1ccc(CN2CCN(Cc3ccccc3F)CC2)c(OC)c1	-52%	-40	-22
CCCCn1c(SCC(=O)N2CCN(c3ccccc3)CC2)nc2ccsc2c1=O	-35%	35*	0
Cc1cc(NC(=O)c2ccccc2)n(-c2nc3ccccc3[nH]2)n1	21%	6	1
O=C(CSc1ncc(-c2ccccc2)n1C1CCCC1)N1CCc2ccccc21	-40%	-35	-85*
Cc1ccc2nc(-c3ccc(F)cc3)nc(SCC(=O)NCC3CCCO3)c2c1 (stereo unspecified)	?	-9	0
O=C(c1ccc(Cl)cc1)N1CCCC(C(=O)N2CCN(c3ccccc3)CC2)C1 (stereo unspecified)	22%	7	11
O=C(NCCc1ccc(Cl)cc1)c1ccc(CS(=O)(=O)Cc2ccc(F)cc2)o1	nt	-7	nt
Cn1c(CCN2CCCCC2)nc2cc(NS(=O)(=O)c3ccc(F)cc3)ccc21	0%	-4	-66*
NC(=O)CC(NC(=O)Cc1cccc2ccccc12)c1ccc(NCC2CC2)c([N+](=O)[O-])c1 (stereo unspecified)	-1%	-14	?
O=C(NCCc1ccccc1)C1CCN(S(=O)(=O)c2cccs2)CC1	16%	-8	-14
N#CCCN(C(=O)CSc1ccc2c(c1)OCCO2)c1ccccc1	-16%	1	24
COc1ccc(C)cc1Nc1n[n+](-c2ccccc2)c(-c2ccc(OC)c(OC)c2OC)s1	5%	-59	?
CCOc1ccc(CN2CCN(Cc3cccc4c3OCO4)CC2CCO)cc1 (stereo unspecified)	-13%	-19	-61*
COc1cc(OC)c(S(=O)(=O)NCc2ccco2)cc1S(=O)(=O)NCc1ccco1	17%	0	-12
COc1ccc(-c2csc(NC(=O)CN3C(=O)C4CCCCC4C3=O)n2)c(OC)c1 (stereo unspecified)	6%	-4	?
COc1ccccc1N1CCN(C2CCN(C(=O)COc3ccccc3)CC2)CC1	12%	-22	-61*
O=C(Nc1nc2c(s1)CCCC2)c1ccc(Br)s1	16%[7.66 µM]	-26	-67*
Cc1ccc(C(=O)NCCCNC(=O)c2cccnc2)cc1	-8%	-10	-1
CCOc1ccc(OCC(=O)NCCS(=O)(=O)N2CCN(c3ccc(F)cc3)CC2)cc1	17%	38*!	17
CC1(C)S[C@@H]2[C@H](NC(=O)[C@H](N)c3ccccc3)C(=O)N2[C@H]1C(=O)OC1OC(=O)c2ccccc21 (stereo partly specified)	nt	-34	-67*
Cc1ccccc1CCNC(=O)Cn1ccc2cc(S(=O)(=O)N3CCCC3)ccc21	1%	-5	1
O=C(NC1CCCCC1)C(CCc1ccccc1)N1CCc2ccccc2C1 (stereo unspecified)	nt	-14	-59*
Cc1cc[n+](C(C)C(=O)c2ccc(Cl)cc2)cc1 (stereo unspecified)	2%	-13	?
CCc1ccc(NC(=O)C(=O)NCCN2CCN(C(=O)c3ccc(OC)cc3)CC2)cc1	-18%	-1	-12
SMILES	Integrin act MD	DRD3 agonist	D3 antag
COc1cccc(C(=O)C2CCCN(C/C=C/c3ccccc3OC)C2)c1 (stereo unspecified)	12%	-20	-7
C#CC[N+]1(CC#Cc2cccc3ccccc23)CCOCC1	-7%	-7	11
CCCCCCN1CCN(C2CN(Cc3ccc(C)cc3)S(=O)(=O)C2)CC1 (stereo unspecified)	nt	-10	0
O=C(Nc1nccs1)c1ccccc1[N+](=O)[O-]	24%	8	0
COc1ccc2cc(CCNC(=O)c3ccco3)c(=O)[nH]c2c1	2%	-1	15
COc1ccc(Cl)cc1NC(=O)CC(C)c1ccccc1 (stereo unspecified)	15%	-5	-24
COc1ccc(C(CNC(=O)COc2ccc(Cl)c(C)c2)N2CCCCC2)cc1 (stereo unspecified)	-15%	-19	-95*
CCOc1cccc(OCCOCCN(C)Cc2ccccc2)c1	-25%	-11	-64*
CN1CCc2c(sc3c2C(=O)NC(c2ccco2)N3)C1 (stereo unspecified)	-21%	-25	17
CCN(Cc1ccc2c(c1)OCCO2)C(=O)CSc1nc(C)nc2sc(C)c(C)c12	10%	31*	54
C/C=C/c1ccc(OCCCNC)c(OC)c1	-43%	-4	-19
